Molecules are shown by their SMILES. The panel holds about 83,000 compounds, 20% with a hit somewhere; the sample as a whole holds those more often.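 Each cell line was grown in a 96-well plate and treated with one concentration of compound for 48 hours. Values below 10 were considered active.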 Values without a mark were called inactive. Activity calls are given as the source filed them.

Some test systems named below: HCT-15 colon; HT29 colon; SNB-75 CNS; SNB-19 CNS; U251 CNS; PC-3 prostate; SK-MEL-5 melanoma; UACC-62 melanoma; LOX IMVI melanoma; SK-MEL-28 melanoma; SK-MEL-2 melanoma; EKVX NSCLC; SN12C renal; UO-31 renal; TK-10 renal; ACHN renal; CAKI-1 renal; A498 renal; CCRF-CEM leukemia; MOLT-4 leukemia.
Common to all, as to assay: NCI-60 one-dose screen, 48 h (100 = growth as untreated, 0 = no growth, -100 = all killed)
What all share (details): 10 µM unless noted

With `O=C(Nc1ccc(N=Cc2c(O)[nH]c3ccccc23)cc1)Nc1ccc(S(=O)(=O)Nc2ncccn2)cc1`, the growth in the test on HCT-15 colon was 97.4%; in the test on HT29 colon, 104%; with SNB-75 CNS, 99%; in the test with SNB-19 CNS, 101%; with U251 CNS, 103%; with PC-3 prostate, 94.1%. Further, the growth with SK-MEL-5 melanoma was 100%; in the test with UACC-62 melanoma it was 103%; in the test with LOX IMVI melanoma, 101%; with SK-MEL-28 melanoma it was 120%; in the test with SK-MEL-2 melanoma, 111%; in the test on EKVX NSCLC it was 98.1%. For the same compound, the growth with SN12C renal was 98.8%; with UO-31 renal it was 81.7%; in the test on TK-10 renal, 108%; in the test with ACHN renal it was 104%; in the test on CAKI-1 renal, 94.8%; in the test on A498 renal, 114%. Besides, the growth in the test with CCRF-CEM leukemia was 109%; in the test on MOLT-4 leukemia, 121%.
With `C[C@@H]1OCC2(CCN(c3cnc(C(=O)Nc4cc(F)cc5cccnc45)cn3)CC2)[C@@H]1N`, the growth in the test with HCT-15 colon was 20.9%; in the test with HT29 colon it was 32.4%; in the test on SNB-75 CNS it was 65.1%; in the test with SNB-19 CNS, 78.1%; with U251 CNS, 75.3%; with PC-3 prostate it was 55.7%. Also, the growth in the test with SK-MEL-5 melanoma was 94.4%; in the test on UACC-62 melanoma, 54%; in the test on LOX IMVI melanoma, 44.5%; with SK-MEL-28 melanoma, 70%; in the test with SK-MEL-2 melanoma, 97.9%; in the test on EKVX NSCLC, 78.2%. Also, the growth in the test on SN12C renal was 59.6%; in the test on UO-31 renal, 41.1%; in the test with TK-10 renal it was 90.8%; in the test with ACHN renal it was 31.8%; in the test on CAKI-1 renal it was 45.8%; in the test with A498 renal it was 71.9%. Further, the values for the growth with CCRF-CEM leukemia and with MOLT-4 leukemia were 15.7% and 20.8%, respectively.
For `COc1ccc(C(C)=C(c2ccc(OCCN(C)C)cc2)c2ccc(OCCN(C)C)cc2)cc1`, the growth in the test with HCT-15 colon is -46.1% (active); in the test with HT29 colon it was -53.5% (active); with SNB-75 CNS it was 3.78% (active); in the test with SNB-19 CNS, 12.6%; with U251 CNS it was -64.1% (active); in the test on PC-3 prostate, 1.05% (active). For the same compound, the growth is -82.6% (active) with SK-MEL-5 melanoma; -66.3% (active) with UACC-62 melanoma; -79.9% (active) in the test on LOX IMVI melanoma; -88.4% (active) in the test on SK-MEL-28 melanoma; -70.3% (active) in the test on SK-MEL-2 melanoma; 13.5% in the test on EKVX NSCLC. In addition, the growth with SN12C renal was 0.111% (active); in the test on UO-31 renal, -59.4% (active); in the test with TK-10 renal, -56.1% (active); in the test with ACHN renal, -46% (active); in the test with CAKI-1 renal it was -69.1% (active); with A498 renal it was -38.9% (active). Moreover, the values for the growth in the test with CCRF-CEM leukemia and in the test on MOLT-4 leukemia were -23.6% (active) and -37.6% (active), respectively.
For `CN1CCN(c2ccc(Nc3nc(NCCCNS(=O)(=O)c4ccc(F)cc4)c4sccc4n3)cc2)CC1`, the growth was 25.5% in the test on HCT-15 colon; 11.4% with HT29 colon; 78.5% with SNB-75 CNS; 74.5% in the test with SNB-19 CNS; 15.7% in the test on U251 CNS; 60.5% with PC-3 prostate. Moreover, the growth with SK-MEL-5 melanoma was 20.5%; in the test with UACC-62 melanoma it was 21.1%; in the test with LOX IMVI melanoma, -5.7% (active); in the test with SK-MEL-28 melanoma, -42.9% (active); with SK-MEL-2 melanoma, 107%; in the test with EKVX NSCLC, 93.5%. The growth is 82% in the test with SN12C renal; 64.7% in the test with UO-31 renal; 140% in the test on TK-10 renal; 70.4% in the test on ACHN renal; 67.6% in the test with CAKI-1 renal; 128% with A498 renal. For the same compound, the growth in the test with CCRF-CEM leukemia was 31.1%; with MOLT-4 leukemia, 21.6%.
Regarding `CCCNNC(=O)c1ccc(-c2ccc(NC(=O)CCCCCCC(=O)N[C@H](C(=O)N3C[C@H](O)C[C@H]3C(=O)N[C@@H](C)c3ccc(-c4scnc4C)cc3)C(C)(C)C)cc2)cc1`, the growth was 97.5% in the test with HCT-15 colon; 5.44% (active) with HT29 colon; 55.1% in the test with SNB-75 CNS; 28.6% with SNB-19 CNS; 17.1% in the test on U251 CNS; 37.2% with PC-3 prostate. Moreover, the growth with SK-MEL-5 melanoma is -0.921% (active); in the test with UACC-62 melanoma, -5.46% (active); with LOX IMVI melanoma, -41.8% (active); with SK-MEL-28 melanoma, 23.9%; in the test with SK-MEL-2 melanoma it was 7.01% (active); in the test with EKVX NSCLC, 79.4%. The growth in the test on SN12C renal was 47.8%; in the test on UO-31 renal, 83.6%; with TK-10 renal, 2.19% (active); with ACHN renal it was 78.2%; with CAKI-1 renal, 61.8%; with A498 renal it was -14.4% (active). The growth is 23.2% with CCRF-CEM leukemia and 21.1% in the test on MOLT-4 leukemia.
Regarding `CN1CCN(Cc2ccc(NC(=O)c3cncc(C#Cc4cnc5ccc(OCC(F)F)nn45)c3)cc2C(F)(F)F)CC1`, the growth in the test with HCT-15 colon was -57.4% (active); with HT29 colon, -66% (active); in the test with SNB-75 CNS, -95.1% (active); in the test with SNB-19 CNS, -31.7% (active); in the test with U251 CNS it was -72.7% (active); in the test with PC-3 prostate, -19.4% (active). Also, the growth in the test on SK-MEL-5 melanoma is -95.7% (active); in the test on UACC-62 melanoma, -46.8% (active); in the test on LOX IMVI melanoma, -91.2% (active); with SK-MEL-28 melanoma it was -82.4% (active); in the test with SK-MEL-2 melanoma it was -86.5% (active); in the test with EKVX NSCLC it was -69.1% (active). Also, the growth in the test on SN12C renal is -75.2% (active); in the test on UO-31 renal, -95.8% (active); with TK-10 renal, -84.4% (active); with ACHN renal, -98.3% (active); with CAKI-1 renal, -95.9% (active); in the test with A498 renal it was -91.7% (active). Moreover, the growth in the test on CCRF-CEM leukemia is 2.09% (active); in the test on MOLT-4 leukemia, -21.7% (active).
In the case of `COC(=O)CNC(=O)c1cccc(-c2cc(=O)c3c(OC)c(OC)c(OC)cc3o2)c1`, the growth in the test with HCT-15 colon is 96%; with HT29 colon it was 110%; in the test with SNB-75 CNS, 99.5%; in the test on SNB-19 CNS, 92.6%; in the test with U251 CNS, 106%; in the test on PC-3 prostate, 95.6%. Also, the growth is 98.6% in the test on SK-MEL-5 melanoma; 90.2% in the test with UACC-62 melanoma; 97.5% in the test with LOX IMVI melanoma; 106% in the test on SK-MEL-28 melanoma; 105% with SK-MEL-2 melanoma; 102% in the test on EKVX NSCLC. The growth with SN12C renal is 104%; with UO-31 renal, 86.1%; with TK-10 renal, 109%; with ACHN renal it was 98.9%; in the test with CAKI-1 renal it was 102%; with A498 renal, 90.8%. In addition, the growth in the test with CCRF-CEM leukemia was 91.3%; with MOLT-4 leukemia, 99.5%.
For the compound `COC(=O)CCCNCCCn1ccc2cc(NCc3cccc(-c4ccccc4)c3C)ccc21`, the growth in the test on HCT-15 colon was 55.5%; in the test on HT29 colon, 90.7%; in the test on SNB-75 CNS, 68.9%; in the test on SNB-19 CNS it was 82.4%; in the test on U251 CNS it was 64.8%; in the test with PC-3 prostate, 58.4%. In addition, the growth with SK-MEL-5 melanoma was 92.8%; with UACC-62 melanoma, 83.4%; in the test with LOX IMVI melanoma, 4.91% (active); in the test with SK-MEL-28 melanoma, 75.9%; with SK-MEL-2 melanoma, 95.6%; in the test with EKVX NSCLC, 73.6%. The growth is 73.4% with SN12C renal; 54.5% in the test on UO-31 renal; 115% with TK-10 renal; 77.8% in the test on ACHN renal; 48.4% in the test with CAKI-1 renal; 16.4% with A498 renal. Moreover, the growth is 33.8% in the test with CCRF-CEM leukemia and 49.5% in the test on MOLT-4 leukemia.

These data come from PubChem BioAssay (NCI).
